Experimental data: PubChem BioAssay (EPA / NIEHS)
Calls of active or inactive are those of the source. How the source made its calls: active means hit-call score of the fitted dose curve at least 0.9, where 1 is the maximum; inactive means score below 0.9.

Key:
[1] = target: Transcription factor E2F1 (Homo sapiens) (UniProt Q01094); test: ATG_E2F_CIS: Attagene CIS-FACTORIAL HepG2 Assay for human E2F Transcription Factor 1 (AID 2282935); conditions: HepG2 Attagene cis-reporter, E2F reporter RNA transcripts; actives raise or lower the signal
Transcription factor E2F1 (Homo sapiens), sequence (Q01094 whole entry, looked up): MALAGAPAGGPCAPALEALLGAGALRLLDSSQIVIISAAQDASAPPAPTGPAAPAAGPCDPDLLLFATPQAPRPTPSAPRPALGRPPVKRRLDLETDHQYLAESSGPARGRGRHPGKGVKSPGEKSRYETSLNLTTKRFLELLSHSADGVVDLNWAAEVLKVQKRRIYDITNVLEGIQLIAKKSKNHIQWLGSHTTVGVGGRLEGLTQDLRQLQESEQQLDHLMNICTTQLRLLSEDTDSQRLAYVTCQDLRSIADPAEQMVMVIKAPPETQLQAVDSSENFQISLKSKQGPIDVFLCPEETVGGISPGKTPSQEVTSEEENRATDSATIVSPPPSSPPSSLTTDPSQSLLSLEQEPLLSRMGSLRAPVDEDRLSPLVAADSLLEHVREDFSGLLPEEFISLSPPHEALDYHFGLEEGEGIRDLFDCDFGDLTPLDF
Summary of the method: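 Endogenous E2F1 activity read through cis-promoter reporter units transfected into HepG2. After 24 h compound treatment, reporter mRNA measured by RT-PCR, HpaI digestion and capillary electrophoresis. Bidirectional fit versus DMSO.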

[2] = ATG_E_Box_CIS: Attagene CIS-FACTORIAL HepG2 Assay for human Enhancer Box (E-box) (AID 2282936); conditions: HepG2 E-box cis-reporter transcription, actives raise or lower the signal
Summary of the method: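 HepG2 cells transiently transfected with multiplexed cis-element reporter units, dosed 24 h; reporter mRNA quantified by RT-PCR, 6-FAM labelling, HpaI digestion and capillary electrophoresis. E-box (USF1) signal fitted bidirectionally vs DMSO.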

[3] = ATG_M_61_CIS: Attagene CIS-FACTORIAL HepG2 Assay for M61 Transcription Factor (Internal Marker) (AID 2282937); conditions: HepG2 Attagene CIS-FACTORIAL M61 internal marker reporter; actives raise or lower the signal
Summary of the method: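 HepG2 cells transiently transfected with cis-element-driven multiple reporter transcription units, dosed for 24 h. Reporter mRNA measured by RT-PCR, 6-FAM primer-extension labelling, HpaI digestion and capillary electrophoresis; bidirectional fit versus DMSO baseline.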

[4] = ATG_EGR_CIS: Attagene CIS-FACTORIAL HepG2 Assay for human Early Growth Response 1 (EGR1) (AID 2282938); conditions: HepG2 Attagene CIS-FACTORIAL EGR reporter mRNA; actives raise or lower the signal
Summary of the method: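 HepG2 cells transiently transfected with cis-promoter-driven multiplexed reporter transcription units; reporter mRNA measured 24 h after compound dosing by RT-PCR, 6-FAM primer extension, HpaI digestion and capillary electrophoresis. Bidirectional fit versus DMSO baseline.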

[5] = ATG_M_19_CIS: Attagene CIS-FACTORIAL HepG2 Assay for M19 Transcription Factor (Internal Marker) (AID 2282939); conditions: HepG2 Attagene CIS-FACTORIAL M19 internal marker reporter; actives raise or lower the signal
Summary of the method: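 In this multiplexed cell assay, transiently transfected HepG2 reporter units report endogenous transcription-factor activity; after 24 hours of treatment, labelled reporter cDNA fragments are quantified by capillary electrophoresis and fitted bidirectionally against DMSO.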

[6] = ATG_ERE_CIS: Attagene CIS-FACTORIAL HepG2 Assay for Estrogen Response Element (ERE) (AID 2282940); conditions: HepG2 ERE cis-reporter, Attagene RNA transcript; actives raise or lower the signal
Summary of the method: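 Measuring endogenous transcription factor output, the assay doses transfected HepG2 cells for 24 hours and quantifies reporter transcripts by fluorescent RT-PCR and capillary electrophoresis, with DMSO as baseline.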

[7] = ATG_Ets_CIS: Attagene CIS-FACTORIAL HepG2 Assay for human Erythroblast Transformation Specific (ETS) (AID 2282941); conditions: HepG2 ETS cis-reporter transcription, actives raise or lower the signal
Summary of the method: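 HepG2 cells transfected with multiple cis-regulated reporter units measuring endogenous ETS-driven transcription, 24 h after dosing. Reporter mRNA quantified by RT-PCR with capillary electrophoresis; bidirectional fit relative to DMSO.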

[8] = target: Hepatocyte nuclear factor 3-beta (Homo sapiens) (UniProt Q9Y261); test: ATG_FoxA2_CIS: Attagene CIS-FACTORIAL HepG2 Assay for human Forkhead box A2 (FOXA2) (AID 2282942); conditions: HepG2 cis-reporter transcription factor activity, 24 h; actives raise or lower the signal
Hepatocyte nuclear factor 3-beta (Homo sapiens), sequence (Q9Y261 whole entry, looked up): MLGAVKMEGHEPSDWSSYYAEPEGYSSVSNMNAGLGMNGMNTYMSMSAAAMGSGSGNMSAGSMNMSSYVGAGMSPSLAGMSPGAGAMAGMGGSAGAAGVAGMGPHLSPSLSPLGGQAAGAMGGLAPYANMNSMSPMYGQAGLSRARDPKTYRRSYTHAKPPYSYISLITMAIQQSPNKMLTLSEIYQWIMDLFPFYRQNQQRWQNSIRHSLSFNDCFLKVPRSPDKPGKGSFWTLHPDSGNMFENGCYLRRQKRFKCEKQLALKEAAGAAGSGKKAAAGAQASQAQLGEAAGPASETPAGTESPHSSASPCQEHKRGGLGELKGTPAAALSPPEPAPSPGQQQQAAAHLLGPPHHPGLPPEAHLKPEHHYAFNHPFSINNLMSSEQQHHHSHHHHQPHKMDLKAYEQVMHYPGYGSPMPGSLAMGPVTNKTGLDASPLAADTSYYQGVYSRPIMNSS
Summary of the method: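 HepG2 cells transiently transfected with multiple cis-regulated reporter transcription units, dosed for 24 h. Reporter mRNA measured by RT-PCR, 6-FAM labelling, HpaI digestion and capillary electrophoresis; bidirectional fitting against DMSO baseline.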

[9] = ATG_FoxO_CIS: Attagene CIS-FACTORIAL HepG2 Assay for human Forkhead box O (FoxO) (AID 2282943); conditions: HepG2 Attagene cis-reporter, FoxO element, mRNA; actives raise or lower the signal
Summary of the method: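 HepG2 cells transiently transfected with cis-element-driven reporter units report endogenous FoxO activity. After 24 h chemical exposure, reporter mRNA quantified by RT-PCR, fluorescent labeling, HpaI digestion and capillary electrophoresis; bidirectional fit versus DMSO.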

[10] = ATG_GATA_CIS: Attagene CIS-FACTORIAL HepG2 Assay for human GATA Binding Protein (AID 2282944); conditions: HepG2 GATA cis-element reporter, Attagene multiplex mRNA; actives raise or lower the signal
Summary of the method: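 Measures endogenous transcription factor-driven reporter mRNA in HepG2 cells transiently carrying cis-regulated constructs. 24 h dosing; RNA via oligo(dT) reverse transcription, PCR, HpaI digestion, capillary electrophoresis; fitted relative to DMSO.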

[11] = ATG_GLI_CIS: Attagene CIS-FACTORIAL HepG2 Assay for human Zinc Finger Protein GLI1 (AID 2282945); conditions: HepG2, Attagene cis-factorial reporter mRNA, GLI element; actives raise or lower the signal
Summary of the method: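 Transiently transfected HepG2 cells report endogenous transcription factor activity via cis-element-driven reporter units. After 24 h compound exposure, reporter mRNA was measured by RT-PCR with capillary electrophoresis; bidirectional fitting against DMSO baseline.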

[12] = target: Bile acid receptor (Homo sapiens) (UniProt Q96RI1); test: ATG_IR1_CIS: Attagene CIS-FACTORIAL HepG2 Assay for human Nuclear Receptor Subfamily 1 Group H Member 4 (NR1H4), IR1 submotif (AID 2282946); conditions: IR1 reporter transcription, actives raise or lower the signal
Bile acid receptor (Homo sapiens), sequence (Q96RI1 whole entry, looked up): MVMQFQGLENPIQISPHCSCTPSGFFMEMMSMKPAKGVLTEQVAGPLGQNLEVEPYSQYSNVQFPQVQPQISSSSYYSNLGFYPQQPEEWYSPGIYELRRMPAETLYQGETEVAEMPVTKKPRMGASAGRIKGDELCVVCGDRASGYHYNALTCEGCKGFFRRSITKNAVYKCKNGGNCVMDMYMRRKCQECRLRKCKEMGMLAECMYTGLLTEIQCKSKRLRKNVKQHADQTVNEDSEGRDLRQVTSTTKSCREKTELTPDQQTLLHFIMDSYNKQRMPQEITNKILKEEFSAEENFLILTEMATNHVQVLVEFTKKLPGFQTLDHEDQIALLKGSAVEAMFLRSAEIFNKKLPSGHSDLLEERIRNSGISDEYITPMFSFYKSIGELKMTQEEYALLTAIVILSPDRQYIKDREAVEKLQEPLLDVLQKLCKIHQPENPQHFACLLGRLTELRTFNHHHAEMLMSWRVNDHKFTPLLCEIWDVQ
Summary of the method: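 HepG2 cells transiently transfected with multiple cis-promoter-driven reporter units to measure endogenous transcription factor activity; 24 h exposure. Reporter mRNA read by RT-PCR, FAM labelling, HpaI digestion and capillary electrophoresis. Bidirectional fit versus DMSO.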

[13] = ATG_GRE_CIS: Attagene CIS-FACTORIAL HepG2 Assay for human Glucocorticoid Response Elements (GRE) (AID 2282947); conditions: HepG2 GRE cis-reporter, Attagene multiplex mRNA; actives raise or lower the signal
Summary of the method: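 Transiently transfected HepG2 cells carrying GRE cis-reporter units (endogenous TF activity) dosed 24 h; reporter mRNA quantified by RT-PCR, 6-FAM labelling, HpaI digestion and capillary electrophoresis. Bidirectional fit versus DMSO baseline.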

[14] = ATG_ISRE_CIS: Attagene CIS-FACTORIAL HepG2 Assay for human Interferon Regulatory Factor 1 (IRF1) binding to an Interferon-Stimulated Response Element (ISRE) (AID 2282948); conditions: HepG2 ISRE cis-reporter (Attagene), mRNA transcription readout; actives raise or lower the signal
Summary of the method: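 Transiently transfected HepG2 cells carrying cis-element reporter units, dosed 24 hours. Reporter mRNA quantified by RT-PCR, fluorescent primer extension, HpaI digestion and capillary electrophoresis. Bidirectional fitting relative to DMSO.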

[15] = ATG_M_32_CIS: Attagene CIS-FACTORIAL HepG2 Assay for M32 Transcription Factor (Internal Marker) (AID 2282949); conditions: HepG2 Attagene cis-factorial M32 reporter, mRNA; actives raise or lower the signal;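 further: background control marker of the multiplexed CIS panel rather than a real target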
Summary of the method: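 HepG2 cells transiently transfected with multiplexed cis-regulated reporter units, dosed 24 h. Reporter mRNA quantified by RT-PCR, 6-FAM labelling, HpaI digestion and capillary electrophoresis; bidirectional fit vs DMSO.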

[16] = ATG_M_06_CIS: Attagene CIS-FACTORIAL HepG2 Assay for M06 Transcription Factor (Internal Marker) (AID 2282950); conditions: HepG2 Attagene CIS-FACTORIAL M06 internal marker reporter; actives raise or lower the signal
Summary of the method: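 One of many multiplexed endpoints: HepG2 reporter mRNA after 24 h dosing, detected by RT-PCR and capillary electrophoresis fluorescence; gain or loss of signal analysed against DMSO.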

[17] = target: Hypoxia-inducible factor 1-alpha (Homo sapiens) (UniProt Q16665); test: ATG_HIF1a_CIS: Attagene CIS-FACTORIAL HepG2 Assay for human Hypoxia Inducible Factor 1 (HIF1A) (AID 2282951); conditions: HepG2 Attagene cis-factorial HIF1a reporter transcription; actives raise or lower the signal
Hypoxia-inducible factor 1-alpha (Homo sapiens), sequence (Q16665 whole entry, looked up): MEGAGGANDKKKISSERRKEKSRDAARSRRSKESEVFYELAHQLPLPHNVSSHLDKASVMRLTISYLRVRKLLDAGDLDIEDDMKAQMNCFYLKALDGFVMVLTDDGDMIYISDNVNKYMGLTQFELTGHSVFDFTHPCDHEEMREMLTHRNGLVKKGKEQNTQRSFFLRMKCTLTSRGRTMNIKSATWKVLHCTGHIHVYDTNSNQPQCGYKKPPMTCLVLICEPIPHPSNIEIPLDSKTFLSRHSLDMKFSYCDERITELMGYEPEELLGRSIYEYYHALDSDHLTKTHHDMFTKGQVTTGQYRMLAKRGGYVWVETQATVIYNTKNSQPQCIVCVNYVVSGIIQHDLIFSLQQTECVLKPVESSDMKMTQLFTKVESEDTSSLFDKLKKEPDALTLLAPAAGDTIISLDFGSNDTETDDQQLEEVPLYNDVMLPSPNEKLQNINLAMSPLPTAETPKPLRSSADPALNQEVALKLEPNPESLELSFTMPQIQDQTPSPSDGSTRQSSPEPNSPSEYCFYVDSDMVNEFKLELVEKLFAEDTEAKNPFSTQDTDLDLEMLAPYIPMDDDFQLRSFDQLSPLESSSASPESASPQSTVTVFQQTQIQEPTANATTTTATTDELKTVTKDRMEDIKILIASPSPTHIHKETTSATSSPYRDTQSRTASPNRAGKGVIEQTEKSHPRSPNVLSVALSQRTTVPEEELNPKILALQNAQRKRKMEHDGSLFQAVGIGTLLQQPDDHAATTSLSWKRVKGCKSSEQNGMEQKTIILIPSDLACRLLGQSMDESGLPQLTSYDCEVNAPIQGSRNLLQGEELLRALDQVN
Summary of the method: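 HepG2 cells transiently transfected with multiplexed cis-promoter reporter units; reporter mRNA read 24 h after dosing by RT-PCR, 6-FAM primer-extension labelling, HpaI digestion and capillary electrophoresis. Bidirectional fit versus DMSO baseline.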

[18] = target: Hepatocyte nuclear factor 6 (Homo sapiens) (UniProt Q9UBC0); test: ATG_HNF6_CIS: Attagene CIS-FACTORIAL HepG2 Assay for human Hepatocyte Nuclear Factor 6 (HNF6) (AID 2282952); conditions: HepG2 Attagene cis-factorial HNF6 reporter transcription; actives raise or lower the signal
Hepatocyte nuclear factor 6 (Homo sapiens), sequence (Q9UBC0 whole entry, looked up): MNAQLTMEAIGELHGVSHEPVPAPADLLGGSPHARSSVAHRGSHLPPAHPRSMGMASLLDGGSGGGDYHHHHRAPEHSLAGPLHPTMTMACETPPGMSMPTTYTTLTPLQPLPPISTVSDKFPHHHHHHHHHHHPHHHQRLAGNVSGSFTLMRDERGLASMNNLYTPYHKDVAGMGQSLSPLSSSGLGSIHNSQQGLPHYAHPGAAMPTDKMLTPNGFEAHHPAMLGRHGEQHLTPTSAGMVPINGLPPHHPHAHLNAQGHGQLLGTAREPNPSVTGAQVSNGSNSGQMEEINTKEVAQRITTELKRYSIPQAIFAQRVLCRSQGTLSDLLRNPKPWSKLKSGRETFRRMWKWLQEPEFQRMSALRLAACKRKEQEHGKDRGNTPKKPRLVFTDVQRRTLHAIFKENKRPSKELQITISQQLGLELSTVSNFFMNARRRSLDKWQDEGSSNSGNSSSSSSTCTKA
Summary of the method: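 HepG2, transient MRTU transfection (cis promoters); 24 h chemical exposure; total RNA → oligo(dT) RT → PCR → 6-FAM labelling → HpaI cut → CE; bidirectional fit vs DMSO.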

[19] = target: Heat shock factor protein 1 (Homo sapiens) (UniProt Q00613); test: ATG_HSE_CIS: Attagene CIS-FACTORIAL HepG2 Assay for human Heat Shock Transcription Factor 1 (HSE) (AID 2282953); conditions: HepG2 HSE cis-reporter, Attagene RNA transcription; actives raise or lower the signal
Heat shock factor protein 1 (Homo sapiens), sequence (Q00613 whole entry, looked up): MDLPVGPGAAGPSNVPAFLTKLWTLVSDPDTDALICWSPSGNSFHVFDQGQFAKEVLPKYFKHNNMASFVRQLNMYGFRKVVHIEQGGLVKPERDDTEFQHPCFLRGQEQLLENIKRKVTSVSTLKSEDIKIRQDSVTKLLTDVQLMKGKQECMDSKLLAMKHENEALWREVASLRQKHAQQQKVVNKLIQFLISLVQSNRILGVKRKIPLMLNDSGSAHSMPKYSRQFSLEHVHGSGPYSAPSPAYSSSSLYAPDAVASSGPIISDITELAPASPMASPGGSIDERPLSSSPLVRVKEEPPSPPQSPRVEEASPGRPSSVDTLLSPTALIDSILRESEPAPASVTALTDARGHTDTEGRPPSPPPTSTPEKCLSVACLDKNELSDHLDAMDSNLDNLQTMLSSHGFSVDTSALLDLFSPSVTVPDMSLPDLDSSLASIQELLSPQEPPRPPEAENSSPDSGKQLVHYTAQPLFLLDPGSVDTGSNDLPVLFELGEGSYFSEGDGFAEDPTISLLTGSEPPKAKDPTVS
Summary of the method: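 Using HepG2 with transfected cis-driven reporter constructs, compound effects on endogenous factor activity are scored as reporter mRNA change at 24 h. Detection: RT-PCR, HpaI digestion, capillary electrophoresis; bidirectional fitting to DMSO.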

[20] = ATG_MRE_CIS: Attagene CIS-FACTORIAL HepG2 Assay for human Metal Responsive Element (MRE) (AID 2282954); conditions: HepG2 MRE cis-reporter transcription, Attagene multiplex; actives raise or lower the signal
Summary of the method: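 HepG2 cells transiently transfected with cis-element-driven reporter units; mRNA measured 24 h after dosing. Reporter transcripts quantified by RT-PCR, FAM labelling, HpaI digestion and capillary electrophoresis; bidirectional fit versus DMSO.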

Measured: AC50

CC(C)Nc1ccc(NC(C)C)c2c1C(=O)c1ccccc1C2=O
inactive: all assays above

O=c1[nH]cccc1O
inactive: all assays above

OCCCCl
inactive: all assays above

CC(C)(C)C(=O)C1C(=O)c2ccccc2C1=O
active: [17] 158 µM
inactive: all other assays above

Cc1ccc(O)cn1
inactive: all assays above

O=C=NCc1cccc(CN=C=O)c1
inactive: all assays above

CC1CCCCC1
inactive: all assays above

CC(C)(C)c1cc(CCC(=O)OCC(COC(=O)CCc2cc(C(C)(C)C)c(O)c(C(C)(C)C)c2)(COC(=O)CCc2cc(C(C)(C)C)c(O)c(C(C)(C)C)c2)COC(=O)CCc2cc(C(C)(C)C)c(O)c(C(C)(C)C)c2)cc(C(C)(C)C)c1O
active: [6] 7.29 µM
inactive: all other assays above

Oc1ccc2c(c1)CCC2
active: [6] 55.2 µM
inactive: all other assays above

CC(C)(C)c1cc(CCC(=O)NCCCCCCNC(=O)CCc2cc(C(C)(C)C)c(O)c(C(C)(C)C)c2)cc(C(C)(C)C)c1O
inactive: all assays above

Oc1ccc(C2(c3ccc(O)c(C4CCCCC4)c3)CCCCC2)cc1C1CCCCC1
active: [4] 8.92 µM | [5] 8.87 µM | [7] 16.5 µM | [8] 60.1 µM | [10] 8.81 µM | [13] 33.4 µM | [14] 55.9 µM | [19] 8.18 µM | [20] 11.1 µM
inactive: all other assays above

CC(C)=CCCC(C)O (stereo not given)
inactive: all assays above

O=S(=O)(O)CCC(F)(F)C(F)(F)C(F)(F)C(F)(F)C(F)(F)C(F)(F)C(F)(F)C(F)(F)F
active: [12] 39.9 µM
inactive: all other assays above

CCCCCCCCn1sc(Cl)c(Cl)c1=O
active: [6] 11.1 µM | [7] 6.69 µM | [8] 8.19 µM | [10] 20.5 µM | [11] 11.1 µM | [13] 18.6 µM | [15] 15.9 µM | [17] 16.3 µM | [19] 11.1 µM
inactive: all other assays above
